KDM5B inhibitor: Primary screen for KDM5B Histone Demethylases FDH-coupled qHTS; Lysine-specific demethylase 5B (Homo sapiens), Q9UGL1; KDM5B demethylase, FDH-coupled NADH fluorescence (FDH is formaldehyde dehydrogenase); Potency, µM (doses to about 57.7 µM), usual class: inhibitors; 2.6% of 220,000 active; AID 1347165, 2019; active = well fitted inhibition curve with a large enough effect; note: 0% is about no effect; nearly all actives have a fitted effect of over 70% in size
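KDM5BΔAP (200 nM final) in 50 mM HEPES pH 7.5, 0.01% Tween-20 was preincubated 10 min at RT with compound over a concentration range. Substrate mix (H3K4me3 12.5 µM, α-KG 25 µM, Fe²⁺, ascorbate, NAD⁺, FDH) was added, and NADH fluorescence change over 30 min gave dose-response curves.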
Starred values were filed as active, the others as inactive; i = inactive. This excerpt belongs to a sample that is enriched for hits. Potency is the fitted concentration of half-maximal effect.

SMILES | KDM5B inhibitor
NC(=O)c1cccnc1N1CCOC(CC(c2ccccc2)c2ccccc2)C1 (configuration not stated) | i
O=C(c1c(F)cccc1F)N1CCCC2(C1)NC(=O)N(Cc1cccc(Cl)c1)C2=O (configuration not stated) | i
Cc1ccc(NC(=O)c2ccc(=O)n(CCOc3ccccc3)n2)c(Br)c1 | i
COc1ccc(CCNC(=O)Cn2nc(-c3ccc(OC)cc3)ccc2=O)cc1 | i
COc1ccc(-c2nccc3c(=O)cc(N4CCN(C)CC4)oc23)cn1 | 32µM*
Cc1cccn2c(CC(=O)N[C@H](c3ccccn3)C3CC(O)C3)cnc12 (some centres not stated) | i
O=C(C1CC1)N1Cc2ccccc2NC(=O)C12CCNC2 (configuration not stated) | i
O=C(CC12CC3CC(CC(C3)C1)C2)NCCc1ccc(Cl)cc1 | i
CC(=O)Nc1cc(C(=O)NC2CCCCC2)c2ccc(C)nc2c1 | 22µM*
O=C(Sc1ccc(Sc2ccc(SC(=O)c3ccco3)cc2)cc1)c1ccco1 | i
CC(C)C(CNC(=O)c1n[nH]c(=O)c2ccccc12)N(C)C (configuration not stated) | i
O=C(C1CCCN(C2CCN(c3ncccn3)CC2)C1)N1CCOCC1 (configuration not stated) | 20µM*
Cc1ccccc1C(=O)NCCSc1c[nH]c2ccccc12 | i
NC(=O)c1noc2c1CN(c1cc(-c3ccccc3)nc3ccnn13)CC2 | 25µM*
COCC(=O)N(C1CCOCC1)C1CCN(C(=O)c2ccc(OC)nc2)CC1 | i
O=C(Nc1ccc2oc(-c3cccnc3)nc2c1)c1cccc(Cl)c1 | i
O=c1cc(N2CCOCC2)oc2c(-c3ccc(F)c(Cl)c3)nccc12 | 20µM*
CCNC(=O)Cc1ccc(N(Cc2ccccc2)C(=O)c2ccco2)cc1 | i
CCn1ncc(C(=O)N[C@@H]2CN(c3ccncn3)C[C@H]2CN(C)C)c1C | i
Cc1cccc(NC(=O)CNC(=O)CCc2c(C)nc3c4ccccc4nn3c2C)c1C | i
CC1(C(=O)NCC2CC2)CCc2cnc(Nc3ccccc3)nc21 (configuration not stated) | i
NC(=O)CO[C@@H]1CO[C@H]2[C@@H]1OC[C@@H]2NC(=O)Nc1ccccc1 | i
O=C(O)/C=C/c1nccs1 | i
COc1ccc(C2(c3nc(C4CCOC4)no3)CCCC2)cc1OC (configuration not stated) | i
O=C(NC1CCCC1)c1ccc2c(c1)-c1ccccc1C2 | i
SMILES | KDM5B inhibitor
NS(=O)(=O)Cc1ccc(CNC(=O)COc2ccccc2)cc1 | i
CCc1ccccc1NC(=O)N1CCCC(Cn2cnc3cccnc32)C1 (configuration not stated) | i
CC(=O)N1Cc2ccccc2CC2(CCCCN2CC2CCCC2)C1 (configuration not stated) | 50µM*
Cc1cnc(CCNS(=O)(=O)c2ccc(C#N)cc2)n1C1CCC1 | i
CC(SCc1cccc(Cl)c1)C(=O)NC(N)=O (configuration not stated) | i
CCc1ccc(Nc2nnc(SC(C)C#N)s2)cc1 (configuration not stated) | i
Cc1cnc(NC(=O)c2csc(NCC(C)C)n2)s1 | i
CCCCNC(=O)c1cc2n(n1)CC(c1ccc(Cl)cc1)OC2 (configuration not stated) | i
CCc1ccccc1NC(=O)CSc1nnc(-c2cc(-c3ccc(Cl)cc3)n[nH]2)n1N | i
O=C(Cc1ccsc1)N1CCC(c2nc3c(nnn3Cc3c(F)cccc3Cl)c(=O)[nH]2)CC1 | i
CC[C@H]1COCCN1C(=O)c1csc(Cc2ccccc2)n1 | i
CC(C(=O)N(C)Cc1ccccc1)S(=O)(=O)Cc1cccc(Cl)c1 (configuration not stated) | i
Cc1ccc(CN2CCCN(CC(=O)N3CCCCC3C)S2(=O)=O)cc1 (configuration not stated) | i
CC(C)NC(=O)N[C@H]1CCN2C(=O)c3cc(Br)ccc3NC(=O)[C@@H]2C1 | i
CN(C)C[C@@H]1CN(Cc2ccccc2)C[C@H]1NC(=O)c1ccoc1 | i
CN(C)CCNC(=O)c1cc2cn(C3CC3)cc2s1 | 13µM*
c1cnn(CCC2CCN(c3ncncn3)CC2)c1 | i
Cc1ccc(-c2ccc(C=O)cc2)cc1Cl | 50µM*
COc1cccc(S(=O)(=O)N2CCN(C3CCN(C)C3=O)CC2)c1 (configuration not stated) | i
CCN1CCN(c2ccc(NC(=O)c3cnc4ccccc4n3)cc2)CC1 | i
CN(C)C[C@@H]1CN(Cc2ccccc2)C[C@H]1NC(=O)CCn1cccn1 | i
CC(C)NC(=O)c1nc(C(C)(C)C)c2ccccn12 | 112µM*
CSc1ccc(CNC(=O)CCn2ccn3nc4c(c3c2=O)CCCC4)cc1 | i
CN(C)C(=O)c1nc(-c2ccc(F)cc2)c2cnccn12 | 35µM*
N#CC1CCN(C(=O)C2CCCN(c3nc4ncccc4o3)C2)CC1 (configuration not stated) | 32µM*
SMILES | KDM5B inhibitor
CCN(C(=O)CC1COc2ccc(C(=O)N3CCOCC3)cc2N1C)C(C)C (configuration not stated) | i
OCC1CN(c2ncccn2)CC12CCN(Cc1ccc3cc[nH]c3c1)CC2 (configuration not stated) | 28µM*
CN(C)C(=O)c1ccnc(-c2nnc3ccc(N(C)Cc4ccccc4)nn23)c1 | i
Cn1ccc(NC(=O)c2cnc3c(c2)N([S+](=O)([O-])c2cccnc2)CCC3)n1 | i
CCN(CC)CCOc1ccc(NC(=O)c2nn(C)c(=O)c3ccccc23)cc1 | i
O=C1NCCC[C@@H]1NC(=O)[C@@H]1CN(C(=O)c2cccc(F)c2)CCN1C(=O)c1cccc(F)c1 | i
CC(C)CCN1CC2(CCCN(C(=O)c3cc(C(F)(F)F)[nH]n3)C2)CCC1=O (configuration not stated) | i
COc1cccc(C(=O)Nc2ccc3oc(-c4ccccc4)cc(=O)c3c2)c1 | i
O=C(CCc1ccccc1)Nc1cccc2cccnc12 | i
CC1=C[C@@H](CNC(=O)c2ccc(F)cc2)[C@H](C(C)C)C[C@H]1Cc1nnc(-c2ccncc2)o1 | i
CC(=O)Nc1cccc(-c2cc3c(ccn3C)c(C(=O)NCc3cccnc3)n2)c1 | i
COc1cccc(C(=O)N2CC(Oc3ccc(-c4noc(-c5ccccc5)n4)cc3)C2)c1 | i
N#C/C(=C/c1ccc(OC(F)F)cc1)C(=O)c1c[nH]c2cc(F)ccc12 | i
Cc1oc2ncn(C)c(=O)c2c1C(=O)N1CCN(c2ccccc2F)CC1 | i
CCOc1ccccc1NS(=O)(=O)c1cc(C(C)(C)C)ccc1C | i
Cc1cccc(OCC(=O)NCCCNC(=O)c2ccncc2)c1 | i
O=C(Nc1cccc2cnccc12)c1cccc(S(=O)(=O)N2CCCCCC2)c1 | i
CCOc1ccccc1NC(=O)Nc1nnc(N2CCCCCC2)s1 | i
COc1ccccc1NC(=O)CSc1nc2ccsc2c(=O)n1C | i
